Results: PubChem BioAssay (Tox21)
Values joined by “and” are separate entries in the source; they are usually repeats but may differ in a detail not shown here. Equal entries are not always repeated. Inconclusive results are not listed. Where a structure was tested more than once in an assay, its records may differ in their call. Active and inactive are the calls of the source. The call rests on the fitted dose curve; in most records, active means well fitted cell-killing curve with a large enough effect in the repeat runs; inconclusive means weak or mixed curves, or effect the other way; inactive means no such curve, though single readings can be large or run the other way.

Assay: qHTS assay for identifying genotoxic compounds that show differential cytotoxicity against isogenic chicken DT40 cell lines with known DNA damage response pathways - wild type cell line (AID 743012); further: nearly all actives have a fitted effect of over 60% in size
Conditions: DT40 wild type chicken cells viability, CellTiter-Glo, 40 h; series mostly up to 68.4 µM; activity change, negative = cytotoxicity: at the top concentration
Text: U.S. Tox21 Program National Center for Advancing Translational Sciences [NCATS] NIH Chemical Genomics Center [NCGC] U.S. Environmental Protection Agency [EPA] National Institutes of Environmental Health Sciences [NIEHS] National Toxicology Program [NTP] U.S. Food and Drug Administration [FDA] Tox21 Assay Overview: DNA repair pathways play a critical role in cellular homeostasis by repairing DNA damage induced by endogenous processes and xenobiotics. Isogenic chicken DT40 cell lines deficient in different DNA repair pathways can be used to identify genotoxic compounds and aid in characterizing the nature of the DNA damage induced. Two DNA repair-deficient cell lines with disrupted genes, Rad54/Ku70 or Rev3, were used to screen the Tox21 10K compound library. Possible genotoxicity was based on the presence of a significant increase in cytotoxicity in one or more of the DNA repair-deficient cell lines compared to that observed in the parental DNA repair-proficient cell line. CellTiter Glo viability assay (Promega, Madison, WI) was used to measure cell viability in these cells after compound treatment. This assay includes the data from the wild type cell line.
Tox21 Assay Protocol Summary: 300 DT40 wild type cells in 5 uL/well were dispensed into white, solid-bottom 1536-well plates using a Multidrop Combi (ThermoFisher Scientific, Waltham, MA) dispenser. After the assay plates were incubated at 37 C/5% CO2 for approximately 0.5 hour, 23 nL of compounds dissolved in DMSO, positive controls or DMSO only was transferred into the assay plate by a pintool work station (Kalypsys, San Diego, CA). The assay plates were incubated at 37 C/5% CO2 for 40 hours. After 5 uL per well of CellTiter-Glo reagent was added into each well of the assay plates, the plates were incubated for 30 min at room temperature and the luminescence intensity of the plates was measured using a ViewLux (PerkinElmer, Shelton, CT) plate reader.
On the % scale 0 is the no-effect control and ±100 the full control effect; potency means the concentration at half of the fitted maximal effect.

SMILES	Potency	activity change, negative = cytotoxicity
COc1ccc2sc(C(=O)Nc3nnn[nH]3)c(OC(C)C)c2c1	30.5 µM (active)	–
NC(=O)c1ccccc1N	–	3.71% [at 95 µM] (inactive)
CC(C)c1cccc(C(C)C)c1N1C(=O)c2ccc(O)cc2C1=O	8.63 µM (active)	–
Cn1cnc2ncnc(N)c21	–	-1.66% (inactive)
CCCCCCCCCCCCN(CCO)CCO	0.86 µM (active)	–
C=C(c1ccc(C(=O)O)cc1)c1cc2c(cc1C)C(C)(C)CCC2(C)C	–	-7.56% (inactive)
O=C1C=CC(=O)N1c1ccccc1	1.09 µM (active)	–
CSc1ccc2c(c1)N(CCC1CCCCN1C)c1ccccc1S2 (stereo not given)	5.96 µM (active) and 21.6 µM (active)	–
CC(=O)OC(OC(C)=O)c1ccc([N+](=O)[O-])o1	19.7 µM (active)	–
NC1(c2ccc(-c3nc4ccn5c(=O)[nH]nc5c4cc3-c3ccccc3)cc2)CCC1	1.19 µM (active)	–
CSc1c(Cl)c(Cl)c(Cl)c(Cl)c1Cl	–	9.39% (inactive)
Cc1cccc(C)c1NC(=O)CN1CCN(CCCC(c2ccc(F)cc2)c2ccc(F)cc2)CC1	4.03 µM (active)	–
CCCCCCCC/C=C\CCCCCCCC(=O)N(C)CC(=O)O	21.7 µM (active)	–
CC(CN(C)C)CN1c2ccccc2CCc2ccccc21 (stereo not given)	11.4 µM (active)	–
CC(C)c1ccc(O)c(C(C)C)c1	54.5 µM (active)	–
CCCCN(CCCC)CCC(O)c1cc2c(Cl)cc(Cl)cc2c2cc(C(F)(F)F)ccc12 (stereo not given)	11.4 µM (active)	–
CCCCCCCCCCCCOC(=O)c1cc(O)c(O)c(O)c1	609 nM (active) and 386 nM (active)	–
O=C1NCCN1CCN1CCC(c2cn(-c3ccc(F)cc3)c3ccc(Cl)cc23)CC1	944 nM (active) and 1.5 µM (active)	–
CN1CCN(C2Cc3ccccc3Sc3ccc(Cl)cc32)CC1 (stereo not given)	5.96 µM (active)	–
Cc1occc1SSc1ccoc1C	19.3 µM (active)	–

SMILES	Potency	activity change, negative = cytotoxicity
CCCCCCCCCCCCCC[n+]1ccccc1	0.122 µM (active)	–
C/C=C/C(=O)Oc1c(CCCCCC(C)C)cc([N+](=O)[O-])cc1[N+](=O)[O-]	3.44 µM (active)	–
CC(C(O)c1ccccc1)N(C)CCOC(c1ccccc1)c1ccccc1 (stereo not given)	5.31 µM (active)	–
O=C1NCN(c2ccccc2)C12CCN(CCCC(c1ccc(F)cc1)c1ccc(F)cc1)CC2	6.68 µM (active)	–
CCCCCCCCCCCCCOP(=O)(O)O	–	28.1% (inactive)
COc1cc(C(=O)NS(=O)(=O)c2ccccc2C)ccc1Cc1cn(C)c2ccc(NC(=O)OC3CCCC3)cc12	–	0.224% (inactive)
O=Nc1ccc(NO)cc1	–	11.3% [at 95 µM] (inactive)
COc1ccccc1OCCNCC(O)COc1cccc2[nH]c3ccccc3c12 (stereo not given)	26.6 µM (active)	–
C[C@@H]1CC[C@H]2C(C)(C)[C@H]3C[C@@]12CC[C@@]3(C)O	–	25.7% (inactive)
O[C@@H](c1cc(C(F)(F)F)nc2c(C(F)(F)F)cccc12)[C@H]1CCCCN1	4.73 µM (active)	–
C/C=C/C=N/NC(=O)c1ccncc1	–	6.18% (inactive)
C=CC(=O)OCCOCC(CC)(COCCOC(=O)C=C)COCCOC(=O)C=C	6.37 µM (active)	–
CCC(C)c1cc([N+](=O)[O-])cc([N+](=O)[O-])c1OC(=O)OC(C)C (stereo not given)	30.6 µM (active)	–
CCCCOC(=O)C(C)CC (stereo not given)	12.2 µM (active)	–
CO[C@H]1C=CO[C@@]2(C)Oc3c(C)c(O)c4c(O)c(cc(O)c4c3C2=O)NC(=O)/C(C)=C\C=C/[C@H](C)[C@H](O)[C@@H](C)[C@@H](O)[C@@H](C)[C@H](OC(C)=O)[C@@H]1C	inactive and 13.8 µM (active)	–
CC(C)(C)C1=CC(=O)C=C(C(C)(C)C)C1=O	–	2.66% (inactive)
C[Si](C)(C)Cl	–	-9.04% (inactive)
c1cc(OCC2CO2)cc(OCC2CO2)c1 (stereo not given)	0.856 µM (active)	–
CCCC(CC)CCCCCCCN (stereo not given)	–	-21.8% [at 95 µM] (inactive)
CCOC(=O)N1CCC(=C2c3ccc(Cl)cc3CCc3cccnc32)CC1	8.41 µM (active) and 8.63 µM (active)	–
